Laboratory results as given in PubChem BioAssay (NCATS).
Results filed as inconclusive are left out. Activity calls are given as the source filed them. Unless noted, the call rests on the fitted dose curve; in most records, active means well fitted curve in the direction sought with a large enough effect; inconclusive means small, poorly fitted or top-dose-only effect, or another doubt; inactive means no such curve, though single readings can be large; an effect the other way counts as inactive or inconclusive.

Legend:
[1] = Cell Viability - BJ (AID 421; calls by dose curve;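 further: potency means the concentration at half of the fitted maximal effect; cells exposed to compound for 40 hours at 37 °C before readout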); conditions: BJ fibroblast viability, qHTS
Summary of the method: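 Quantitative HTS: ATP depletion in BJ cells after 40 hr compound exposure in complete culture medium, detected with CellTiter-Glo; AC50 from standard Hill fits.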

[2] = Cell Viability - Jurkat (AID 426;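 active means dose-dependent loss of cell ATP signal giving a full or clear fitted curve, ranked by lower potency value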; further: potency means the concentration at half of the fitted maximal effect); conditions: qHTS
Summary of the method: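 qHTS, 1536-well; Jurkat E6-1, 5000 cells/well, complete medium; cpd 40 hr, 37 °C; CellTiter-Glo 20 min RT; luminescence. AC50 by Hill fit.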

[3] = Cell Viability - Hek293 (AID 427;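 active means compounds whose dose-response curve shows a full or clear partial loss of cell viability, called from curve shape rather than a numeric limit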;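 further: potency means the concentration at half of the fitted maximal effect; cells exposed to compound for 40 hours at 37 °C before reading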); conditions: qHTS
Summary of the method: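 AC50 values derive from Hill-modelled concentration-response of ATP-based luminescence, normalized between DMSO-only and 100 uM tamoxifen controls. Cells were exposed in complete culture medium for 40 hr at 37 °C before detection.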

[4] = Cell Viability - HepG2 (AID 433; calls by dose curve;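 further: potency means the concentration at half of the fitted maximal effect; potency for ATP loss meaning cytotoxicity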); conditions: qHTS
Summary of the method: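 Cytotoxicity read as ATP loss (CellTiter-Glo luminescence) after 40 hr compound exposure of HepG2, 1500 cells/well, 37 °C. AC50 by Hill equation; 0% set by DMSO, 100% inhibition by 100 uM tamoxifen.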

[5] = Cell Viability - MRC5 (AID 434; calls by dose curve;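 further: potency means the concentration at half of the fitted maximal effect; potency reflects cytotoxicity seen as loss of intracellular ATP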); conditions: MRC5 lung fibroblast viability, qHTS
Summary of the method: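 MRC5 normal human lung fibroblasts (1500/well) were treated with compounds for 40 hr at 37 °C in complete medium, and viable cells were measured as intracellular ATP by CellTiter-Glo luminescence. AC50 came from Hill fits, normalized to DMSO and 100 uM tamoxifen.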

[6] = Cell Viability - SK-N-SH (AID 435; calls by dose curve; further: potency means the concentration at half of the fitted maximal effect); conditions: SK-N-SH neuroblastoma cell viability qHTS
Summary of the method: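 qHTS cytotoxicity: CellTiter-Glo ATP luminescence after 40 h compound exposure of human neuroblastoma SK-N-SH cells at 37 °C. AC50 derived by Hill-equation fitting, with DMSO as basal and 100 uM tamoxifen as full inhibition.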

[7] = target: Mitogen-activated protein kinase 10 (Mus musculus) (UniProt Q61831); experiment: JNK3 AlphaScreen Assay (AID 530; active means well fitted curve in either direction with a large enough effect, not every such curve was filed as active;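 further: kinase came from lysate of stimulated human HepG2 cells; signal reports phosphorylation of biotinylated GST-cJun 1-79 at Ser73 with 10 µM ATP; series mostly up to about 57 µM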)
Summary of the method: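 Inhibitors reduce antibody binding to phosphorylated biotin-cJun, lowering AlphaScreen luminescence. Lysates from HepG2 cells pre-activated by IL-1beta plus TNF-alpha supplied JNK3; compounds were titrated.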

[8] = Cell Viability - N2a (AID 540); further: nearly all actives have a fitted effect of over 45% in size
Summary of the method: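 Luminescent ATP signal (CellTiter-Glo, 20 min at room temperature) served as the viability read-out after N2a cells were treated with compounds for 40 hours at 37 °C. Concentration-response data were fitted to the Hill equation for AC50.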

[9] = Cell Viability - HUV-EC-C (AID 542); further: nearly all actives have a fitted effect of over 35% in size
Summary of the method: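 qHTS cytotoxicity: HUV-EC-C, 1000 cells/well, 5 hr settle, compound 40 hr 37 °C, CellTiter-Glo, luminescence. AC50 via Hill equation.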

[10] = Cell Viability - H-4-II-E (AID 543); further: nearly all actives have a fitted effect of over 35% in size
Summary of the method: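 Luminescent ATP signal (CellTiter-Glo) served as the viability read-out, with cytotoxicity seen as a concentration-dependent ATP drop. Cells were treated for 40 hours in complete medium. AC50 values derive from Hill-equation modelling.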

[11] = Cell Viability - SH-SY5Y (AID 544); further: nearly all actives have a fitted effect of over 55% in size
Summary of the method: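 Luminescent ATP read-out (CellTiter-Glo) measures loss of viable SH-SY5Y neuroblastoma cells after 40 hr compound exposure at 37 °C. AC50 values derive from standard Hill modelling of qHTS concentration-response data.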

[12] = Cell Viability - Renal Proximal Tubule (AID 545); further: nearly all actives have a fitted effect of over 40% in size
Summary of the method: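 Viability taken as intracellular ATP (CellTiter-Glo luminescence) after 40 hr, 37 °C compound treatment of primary proximal tubule cells from rat kidney, 1000 cells/well; Hill-equation fits of qHTS concentration-response data gave AC50.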

[13] = Cell Viability - Mesenchymal (AID 546);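 further: cells exposed to compound for 40 hours before reading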
Summary of the method: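 Normal human renal glomerulus-derived kidney mesenchymal cells, 1000 per well in complete medium, were treated with compounds for 40 hr at 37 °C. Viability was read as intracellular ATP by CellTiter-Glo luminescence; AC50 values came from Hill-equation fits of qHTS concentration-response data.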

[14] = Cellular Toxicity (caspase-3) HepG2 (AID 654);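 further: cells exposed to compound for 16 hours before reading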
Summary of the method: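 Cells plated 5 hr at 37 °C, compound added, incubated 16 hr at 37 °C. Caspase-Glo 3/7 reagent followed, 20 min at room temperature, then luminescence read. Activation scored as signal increase; AC50 from Hill fit.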

[15] = Cellular Toxicity (caspase-3) Jurkat (AID 655);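 further: cells exposed to compound for 16 h at 37 °C before reading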
Summary of the method: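 Luminescent Caspase-Glo 3/7 read-out (20 min, room temperature) after 16 h compound treatment at 37 C of 5000 Jurkat cells per well. AC50 derived by Hill-equation fitting, scaled between DMSO basal and 100 uM tamoxifen stimulation.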

[16] = Cellular Toxicity (caspase-3) HUV-EC-C (AID 656)
Summary of the method: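 Luminescent Caspase-Glo 3/7 readout after 16 h, 37 °C compound exposure of HUV-EC-C endothelial cells, 1000 per well, complete medium. AC50 derived by Hill fitting, with DMSO as baseline and 100 uM tamoxifen as full activation.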

[17] = Cellular Toxicity (caspase-3) SHSY5Y (AID 657)
Summary of the method: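 Luminescent Caspase-Glo 3/7 read-out, 1 hr room temperature, follows 16 hours of compound treatment of SH-SY5Y cells at 37 °C. Normalization: DMSO basal, 10 uM staurosporine as 100%; AC50 values from Hill-equation concentration-response fits.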

[18] = Cellular Toxicity (caspase-3) BJ (AID 658)
Summary of the method: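 Luminescent aminoluciferin-substrate cleavage reports caspase 3/7 activity in normal human BJ fibroblasts after 16 hr compound exposure at 37 °C. Normalized to DMSO (basal) and 10 uM staurosporine (100%); AC50 from Hill fit of concentration-response.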

[19] = Cellular Toxicity (caspase-3) MRC-5 (AID 659)
Summary of the method: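 Luminescence from caspase-cleaved aminoluciferin substrate (Caspase-Glo 3/7, 1 hr RT) reports caspase 3/7 activity in MRC-5 lung fibroblasts after 16 hr compound exposure. Normalized to DMSO basal and 10 uM staurosporine as 100%; AC50 from Hill fits.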

[20] = Cellular Toxicity (caspase-3) Mesangial (AID 660);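 further: combined caspase 3 and 7 activity read by Caspase-Glo luminescence; cells exposed to compound for 16 h before the caspase read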
Summary of the method: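 Mesangial cells, 1000/well, 5 h settle at 37 °C; compound 16 h, 37 °C; Caspase-Glo 3/7 reagent 20 min RT; luminescence. Norm.: DMSO = 0%, tamoxifen 100 uM = 100%. AC50, Hill fit.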

[21] = Cellular Toxicity (caspase-3) SK-N-SH (AID 661)
Summary of the method: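 Human neuroblastoma SK-N-SH, 1500 cells/well, 5 hr pre-incubation, then compound 16 hr, 37 °C. Caspase-Glo 3/7 reagent, 1 hr RT, luminescence. Norm. to DMSO/10 uM staurosporine; Hill-fit AC50.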

[22] = Cellular Toxicity (caspase-3) H-4-II-E (AID 663)
Summary of the method: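 Luminescence from caspase-cleaved aminoluciferin substrate, read 20 min after reagent addition, reports caspase 3/7 activation in rat H-4-II-E cells after 16 hr compound exposure. Normalized to DMSO (basal) and 100 uM tamoxifen (100%); AC50 from Hill fits.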

[23] = Cellular Toxicity (caspase-3) Hek293 (AID 664);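 further: cells exposed to compound for 16 h at 37 °C before readout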
Summary of the method: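 Cells plated, 5 hr at 37 °C; compounds added; 16 hr at 37 °C; Caspase-Glo 3/7 reagent, 20 min RT; luminescence read. Activation expressed relative to DMSO and 100 uM tamoxifen, AC50 by Hill model.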

[24] = Cellular Toxicity (caspase-3) N2a (AID 665);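 further: compound exposure lasted 16 h at 37 °C before readout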
Summary of the method: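 N2a cells, 1500/well, 5 h settle at 37 °C; cpd 16 h, 37 °C; Caspase-Glo 3/7, 1 h RT; luminescence. Norm: DMSO = 0, 10 uM staurosporine = 100%. AC50, Hill fit.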

[25] = Cellular Toxicity (caspase-3) NIH 3T3 (AID 666)
Summary of the method: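 Luminescence from aminoluciferin released by caspase-3/7 cleavage of a peptide substrate served as read-out. Mouse fibroblast NIH 3T3 cells were exposed to compounds over a concentration range for 16 hours, and AC50 values came from standard Hill modelling.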

[26] = Cellular Toxicity (caspase-3) Renal Proximal Tubule (AID 667);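 further: cells exposed to compound for 16 hours at 37 °C before detection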
Summary of the method: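 Caspase 3/7 activation measured by luminescent aminoluciferin release in primary rat proximal tubule cells after 16 hr compound exposure at 37 °C. AC50 from Hill-fitted concentration-response, scaled between DMSO and 10 uM staurosporine.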

[27] = target: Cytochrome P450 3A4 (Homo sapiens) (UniProt P08684); experiment: qHTS Assay for Inhibitors and Substrates of Cytochrome P450 3A4 (AID 884); further: series mostly up to about 57 µM; nearly all actives have a fitted effect of over 50% in size
Cytochrome P450 3A4 (Homo sapiens), sequence (P08684 whole entry, looked up): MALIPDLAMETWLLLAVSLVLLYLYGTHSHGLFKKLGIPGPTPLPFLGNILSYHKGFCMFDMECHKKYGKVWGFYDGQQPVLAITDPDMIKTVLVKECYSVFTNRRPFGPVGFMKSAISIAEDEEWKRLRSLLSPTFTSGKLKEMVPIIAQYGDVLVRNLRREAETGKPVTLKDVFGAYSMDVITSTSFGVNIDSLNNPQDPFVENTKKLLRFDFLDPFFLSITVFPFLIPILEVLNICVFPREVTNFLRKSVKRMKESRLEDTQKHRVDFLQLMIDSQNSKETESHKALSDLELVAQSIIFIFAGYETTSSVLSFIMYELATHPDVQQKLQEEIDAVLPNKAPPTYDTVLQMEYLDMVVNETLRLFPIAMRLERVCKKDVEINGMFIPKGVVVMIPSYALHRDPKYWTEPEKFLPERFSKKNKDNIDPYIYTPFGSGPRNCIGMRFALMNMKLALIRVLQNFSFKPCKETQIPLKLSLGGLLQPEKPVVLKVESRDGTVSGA
Summary of the method: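 20 nM human CYP3A4 with 25 uM Luciferin-PPXE (at KM) in 200 mM KPO4, preincubated 10 min with compound; NADPH regeneration started a 60 min RT reaction. Luciferin detected by luminescence, normalized to 57 uM ketoconazole as full inhibition.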

[28] = Cell Viability - LYMP2-001 (AID 921); further: series mostly up to about 92 µM; nearly all actives have a fitted effect of over 70% in size
Summary of the method: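 Cellular ATP loss read by luciferase luminescence after 24 h compound exposure at 37 C in complete medium. LYMP2-001 lymphoblastoid cells, 2500/well; qHTS concentration-response data fitted with Hill equation for AC50.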

[29] = MultiTox-Fluor Cytotoxicity Assay - LYMP1-001 - Dead Cells (AID 946)
Summary of the method: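 In this qHTS, 15 uM tetraoctylammonium bromide defined 100% and DMSO defined basal activity. Lymphoblastoid cells (LYMP1-001, 2500 per well) received compound for 16 hr at 37 C before a fluorogenic dead-cell substrate readout at 485/520 nm.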

[30] = MultiTox-Fluor Cytotoxicity Assay - LYMP1-001 - Live Cells (AID 947)
[31] = Cell Viability - LYMP1-002 - Assay at 16 hr (AID 948)
Summary of the method: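 ATP luminescence (CellTiter-Glo) was measured after 16 hr compound exposure at 37 C of 2500 lymphoblastoid LYMP1-002 cells per well. Concentration-response curves were fitted with the Hill equation to give AC50.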

[32] = MultiTox-Fluor Cytotoxicity Assay - LYMP1-002 - Live Cells (AID 955)
Summary of the method: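 Read-out is live-cell protease activity (cell-permeant GF-AFC substrate, fluorescence Ex/Em=405/510), where a decrease indicates acute toxicity. Human lymphoblastoid cells were treated 16 hours at 37 C in a concentration series, and AC50 values came from standard Hill modelling.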

[33] = MultiTox-Fluor Cytotoxicity Assay - LYMP1-002 - Dead Cells (AID 960); further: nearly all actives have a fitted effect of over 60% in size
Summary of the method: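 LYMP1-002 cells 2500/well; 5 hr 37 C pre-incubation; compound 16 hr 37 C; MultiTox-Fluor reagent 60 min RT; dead-cell fluor Ex/Em 485/520. Norm. to DMSO (0%) vs 15 uM tetraoctylammonium bromide (100%); Hill AC50.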

[34] = MultiTox-Fluor Cytotoxicity Assay - LYMP1-003 - Dead Cells (AID 961); further: nearly all actives have a fitted effect of over 70% in size
Summary of the method: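 Acute toxicity is scored as increased dead-cell protease activity in human lymphoblastoid LYMP1-003 cells after 16 h compound exposure in complete culture medium. Activity is normalized to DMSO basal and 15 uM tetraoctylammonium bromide as full response.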

[35] = MultiTox-Fluor Cytotoxicity Assay - LYMP1-003 - Live Cells (AID 962);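 further: cytotoxic hits lower the live-cell protease signal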
Summary of the method: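 qHTS, 1536-well; 2500 cells/well LYMP1-003; 5 hr 37 C settle; cpd 16 hr 37 C; MultiTox-Fluor reagent 60 min RT; live-cell protease fluor. 405/510; Hill-fit AC50; tetraoctylammonium bromide pos. ctrl.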

[36] = Cell Viability - LYMP1-003 - Assay at 24 hr (AID 963)
Summary of the method: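 Cells seeded at 2500/well, 5 hr at 37 C; compounds added; 24 hr at 37 C; CellTiter-Glo added, 30 min room temperature; luminescence read. Decrease in ATP taken as cytotoxicity, AC50 from Hill modelling.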

[37] = Cell Viability - LYMP1-003 - Assay at 40 hr (AID 964); further: series mostly up to about 92 µM; nearly all actives have a fitted effect of over 60% in size
Summary of the method: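 Cells were seeded at 2500 per well and incubated 5 hr at 37 C. Compounds were added across a concentration series and left 40 hr at 37 C. CellTiter-Glo was added for 30 min at room temperature before luminescence reading.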

[38] = Cell Viability - LYMP2-003 (AID 965);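 further: cells exposed to compounds for 24 h before reading; nearly all actives have a fitted effect of over 50% in size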
Summary of the method: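 CellTiter-Glo luminescence quantified ATP loss after 24 h compound treatment of LYMP2-003 lymphoblastoid cells at 37 C. Titration series were fitted with the standard Hill equation to give AC50.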

Measured: Potency

C[C@@H]1[C@H](O)[C@@H](C)/C=C/C=C/C=C/C=C/C=C/C=C/C=C/[C@H](O[C@@H]2O[C@H](C)[C@@H](O)[C@H](N)[C@@H]2O)C[C@@H]2O[C@](O)(C[C@@H](O)C[C@@H](O)[C@H](O)CC[C@@H](O)C[C@@H](O)CC(=O)O[C@H]1C)C[C@H](O)[C@H]2C(=O)O
inactive: [1] > 92 µM | [2] > 92 µM | [3] > 92 µM | [4] > 92 µM | [5] > 92 µM | [6] > 92 µM | [7] | [8] | [9] | [10] | [11] | [12] | [13] | [14] | [15] | [16] | [17] | [18] | [19] | [20] | [21] | [22] | [23] | [24] | [25] | [26] | [27] | [28] | [29] | [30] | [31] | [32] | [33] | [34] | [35] | [36] | [37] | [38]
